A short description of assay [1]: BSK_LPS_PGE2: BioMAP Diversity Plus: LPS Assay for Prostaglandin E2 (PGE2) Biomarker Activity (AID 2283082).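 For AC50: secreted prostaglandin E2 measured by ELISA in LPS-stimulated co-culture.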 The settings on record: primary human HUVEC with PBMC; actives raise or lower the signal. A digest of the protocol:
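PGE2 release measured by ELISA in an LPS-activated co-culture of human umbilical vein endothelial cells and peripheral blood mononuclear cells, read at 24 h post-dosing. DMSO served as baseline for bidirectional curve fitting.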

Read-out in assay [2]: Macrophage colony-stimulating factor (MCSF), CSF1 (gene 1435)
Briefly: BSK_LPS_MCSF: BioMAP Diversity Plus: LPS Assay for Macrophage colony-stimulating factor (MCSF) Biomarker Activity (AID 2283083). The settings on record: primary human HUVEC with PBMC; actives raise or lower the signal. The method, boiled down: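 Human umbilical vein endothelial cells co-cultured with peripheral blood mononuclear cells were exposed to compound for 24 h. M-CSF levels were measured by ELISA, and bidirectional curve fitting used DMSO as the negative control and baseline.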

Read-out in assay [3]: Tissue Factor, F3 (gene 2152)
Put plainly: BSK_LPS_TissueFactor: BioMAP Diversity Plus: LPS Assay for Tissue Factor Biomarker Activity (AID 2283084). The settings on record: primary human HUVEC with PBMC; actives raise or lower the signal. The method, boiled down:
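Human umbilical vein endothelial cells co-cultured with peripheral blood mononuclear cells were dosed and stimulated with LPS. Cell-surface CD142 was quantified by ELISA at 24 h. Activity was fitted bidirectionally against DMSO baseline.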

Read-out in assay [4]: Tumor necrosis factor (Homo sapiens) (UniProt P01375)
Put plainly: BSK_LPS_TNFa: BioMAP Diversity Plus: LPS Assay for Tumour Necrosis Factor alpha (TNFa) Biomarker Activity (AID 2283085).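 For AC50: TNFa protein level quantified by ELISA in the co-culture.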 The settings on record: primary human HUVEC with PBMC; actives raise or lower the signal. The method, boiled down:
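TNFa was quantified by ELISA in LPS-activated co-cultures of human endothelial cells and PBMC, 24 h post-dosing. Both increases and decreases versus DMSO were fitted.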

Read-out in assay [5]: Vascular cell adhesion molecule 1 (VCAM1), VCAM1 (gene 7412)
Briefly: BSK_LPS_VCAM1: BioMAP Diversity Plus: LPS Assay for Vascular cell adhesion molecule 1 (VCAM1) Biomarker Activity (AID 2283086). The settings on record: primary human HUVEC with PBMC; actives raise or lower the signal. A digest of the protocol:
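VCAM-1 quantified by ELISA in an LPS-activated co-culture of human endothelial cells and peripheral blood mononuclear cells, read 24 h post-treatment. Fitted in both directions versus DMSO; parallel SRB staining flags overt cytotoxicity.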

Read-out in the next assay: CD38, CD38 (gene 952)
Briefly: BSK_SAg_CD38: BioMAP Diversity Plus: SAg Assay for CD38 Biomarker Activity (AID 2283087). The settings on record: primary human HUVEC with PBMC; actives raise or lower the signal. A digest of the protocol: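 CD38 quantified by ELISA (fluorescence) in a superantigen-activated endothelial cell–PBMC co-culture at 24 h post-dose. Activity fitted in both directions relative to DMSO; parallel SRB and Alamar Blue cytotoxicity read-outs.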

Read-out in another assay: CD40, CD40 (gene 958)
Put plainly: BSK_SAg_CD40: BioMAP Diversity Plus: SAg Assay for CD40 Biomarker Activity (AID 2283088). The settings on record: primary human HUVEC with PBMC; actives raise or lower the signal. A digest of the protocol:
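Human umbilical vein endothelial cells co-cultured with PBMC; CD40 levels measured by ELISA with fluorescence read-out 24 h after chemical dosing. Gain or loss of signal fitted bidirectionally against DMSO baseline.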

Read-out in another assay: CD69, CD69 (gene 969)
Briefly: BSK_SAg_CD69: BioMAP Diversity Plus: SAg Assay for CD69 Biomarker Activity (AID 2283089).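 For AC50: cell surface CD69 protein quantified by ELISA with fluorescence detection.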 The settings on record: primary human HUVEC with PBMC; actives raise or lower the signal. The method, boiled down: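 ELISA, fluorescence read-out: CD69 on human umbilical vein endothelial cell + PBMC co-culture, 24 h post-dosing. Gain or loss of signal fitted bidirectionally against DMSO baseline.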

Read-out in assay [6]: Monocyte Chemoattractant Protein-1 (MCP1), CCL2 (gene 6347)
Briefly: BSK_SAg_MCP1: BioMAP Diversity Plus: SAg Assay for Monocyte Chemoattractant Protein-1 (MCP1) Biomarker Activity (AID 2283090). The settings on record: primary human HUVEC with PBMC; actives raise or lower the signal. A digest of the protocol:
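Values derive from bidirectional fitting of ELISA-measured MCP1 against DMSO controls. Readings were taken 24 h after dosing human vascular endothelial cells co-cultured with peripheral blood mononuclear cells under superantigen stimulation.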

Read-out in assay [7]: E-selectin (Homo sapiens) (UniProt P16581)
Briefly: BSK_SAg_Eselectin: BioMAP Diversity Plus: SAg Assay for Eselectin Biomarker Activity (AID 2283091). The settings on record: primary human HUVEC with PBMC; actives raise or lower the signal. The method, boiled down: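 HUVEC co-cultured with PBMC, compound dosed then read at 24 h; E-selectin measured by ELISA. Activity fitted bidirectionally against DMSO as negative control and baseline.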

Read-out in assay [8]: Monokine induced gamma interferon (MIG), CXCL9 (gene 4283)
Put plainly: BSK_SAg_MIG: BioMAP Diversity Plus: SAg Assay for Monokine induced gamma interferon (MIG) Biomarker Activity (AID 2283092). The settings on record: primary human HUVEC with PBMC; actives raise or lower the signal. A digest of the protocol: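 ELISA readout of MIG/CXCL9; primary human umbilical vein endothelial cells co-cultured with peripheral blood mononuclear cells; 24 h post-dose; gain/loss fit vs DMSO baseline.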

The nature of assay [9]: BSK_SAg_PBMCCytotoxicity: PBMC Cytotoxicity Assessment in the BioMAP Diversity Plus: SAg Assay (AID 2283093).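 For AC50: PBMC superantigen activated with SEB plus TSST-1 one hour after compound addition.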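 Note: PBMC viability measured as Alamar Blue reduction fluorescence at 546/580 nm; fitted both ways against DMSO so a hit may be loss or gain of signal.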 The settings on record: primary human HUVEC with PBMC. A digest of the protocol: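 Alamar Blue reduction (6 h, 546/580 nm) reports PBMC cytotoxicity after 90 h superantigen activation (SEB, TSST-1; 20 ng/mL final each) with 1 h compound pre-treatment. Gain or loss of signal fitted versus DMSO.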

Read-out in assay [10]: Interleukin-8 (IL8), CXCL8 (gene 3576)
Put plainly: BSK_SAg_IL8: BioMAP Diversity Plus: SAg Assay for Interleukin-8 (IL8) Biomarker Activity (AID 2283094). The settings on record: primary human HUVEC with PBMC; actives raise or lower the signal. A digest of the protocol:
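ELISA readout of IL-8 from a superantigen-activated endothelial/PBMC primary human co-culture, taken 24 h post-dosing and fitted in both directions against DMSO; parallel SRB total-protein staining flags overt cytotoxicity.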

Assay [11] in a line: BSK_SAg_Proliferation: Cell Proliferation Assessment in the BioMAP Diversity Plus: SAg Assay (AID 2283095).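 Note: relative cell number as total protein by SRB absorbance in sub-confluent culture.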 The settings on record: primary human HUVEC with PBMC. A digest of the protocol: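 Relative cell number in the endothelial cell/PBMC co-culture was quantified at 96 h by SRB staining (0.1% SRB, 10% TCA fixation, read at 560 nm). Curves were fitted in both directions relative to DMSO baseline.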

Assay [12] in a line: BSK_SAg_SRB: Viability Assessment in the BioMAP Diversity Plus: SAg Assay (AID 2283096).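 Note: cells read one day after compound addition; hits may be either gain or loss of signal compared with DMSO.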 The settings on record: primary human HUVEC with PBMC. The method, boiled down:
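This overt-cytotoxicity endpoint quantifies protein in human endothelial/PBMC co-cultures at 24 h using SRB absorbance (560 nm) after trichloroacetic acid fixation. Values reflect signal change from the DMSO negative control, fitted bidirectionally.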

In assay [13] the target is human CYP1A1, CYP1A1 (gene 1543) (UniProt P04798). Put plainly: NVS_ADME_hCYP1A1: NovaScreen (NVS) CYP450-related Enzyme Activity (ADME) Assay for human CYP1A1 (AID 2283100; active = hit-call score of the fitted dose curve at least 0.9, where 1 is the maximum). A digest of the protocol: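 Cell-free fluorescence assay of recombinant human CYP1A1 activity with a specific substrate, read 1 h after dosing. Compounds were screened in duplicate at 10 uM, then hits tested in concentration-response up to 20 uM; acetonitrile served as baseline.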
Chain of human CYP1A1, CYP1A1 (gene 1543) (P04798 whole entry, looked up): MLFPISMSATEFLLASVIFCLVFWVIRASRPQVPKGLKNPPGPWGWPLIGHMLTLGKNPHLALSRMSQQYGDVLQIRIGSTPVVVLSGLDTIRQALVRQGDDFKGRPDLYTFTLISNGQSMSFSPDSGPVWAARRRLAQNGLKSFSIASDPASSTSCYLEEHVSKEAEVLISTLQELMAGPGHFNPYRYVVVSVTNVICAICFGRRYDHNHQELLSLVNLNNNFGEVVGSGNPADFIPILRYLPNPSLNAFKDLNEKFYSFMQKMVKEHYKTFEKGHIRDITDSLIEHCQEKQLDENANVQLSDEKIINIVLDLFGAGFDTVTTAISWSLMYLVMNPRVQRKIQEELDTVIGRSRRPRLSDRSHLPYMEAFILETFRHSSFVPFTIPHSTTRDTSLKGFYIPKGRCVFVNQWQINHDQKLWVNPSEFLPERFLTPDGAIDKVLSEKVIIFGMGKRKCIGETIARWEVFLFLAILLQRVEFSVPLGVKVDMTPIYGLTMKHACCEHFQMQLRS

For assay [14], the target named is human CYP1A2, CYP1A2 (gene 1544) (UniProt P05177). Put plainly: NVS_ADME_hCYP1A2: NovaScreen (NVS) CYP450-related Enzyme Activity (ADME) Assay for human CYP1A2 (AID 2283102; active = hit-call score of the fitted dose curve at least 0.9, where 1 is the maximum;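 note: potency for inhibition since loss of fluorescence marks reduced CYP1A2 activity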). A digest of the protocol: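 Cell-free recombinant human CYP1A2 expressed in insect cells, with fluorogenic substrate; fluorescence intensity read 0.5 h after dosing. Loss of signal relative to acetonitrile baseline scored. Primary screen in duplicate at 10 uM; actives retested in concentration series.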
Chain of human CYP1A2, CYP1A2 (gene 1544) (P05177 whole entry, looked up): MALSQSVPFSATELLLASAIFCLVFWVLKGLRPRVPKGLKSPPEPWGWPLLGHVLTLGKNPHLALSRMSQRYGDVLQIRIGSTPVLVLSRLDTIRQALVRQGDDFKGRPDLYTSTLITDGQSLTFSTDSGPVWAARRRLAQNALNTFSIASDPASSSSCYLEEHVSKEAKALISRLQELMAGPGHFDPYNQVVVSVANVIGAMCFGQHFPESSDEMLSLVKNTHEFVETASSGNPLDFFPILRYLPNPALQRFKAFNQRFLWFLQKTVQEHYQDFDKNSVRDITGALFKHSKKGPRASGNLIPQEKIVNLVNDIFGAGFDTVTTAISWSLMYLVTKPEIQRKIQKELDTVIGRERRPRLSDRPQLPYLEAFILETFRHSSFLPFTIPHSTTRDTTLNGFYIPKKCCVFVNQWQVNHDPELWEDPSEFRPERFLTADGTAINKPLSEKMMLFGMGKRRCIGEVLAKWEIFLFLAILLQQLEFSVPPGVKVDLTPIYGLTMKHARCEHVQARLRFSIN

The target of assay [15] is human CYP2B6, CYP2B6 (gene 1555) (UniProt P20813). Briefly: NVS_ADME_hCYP2B6: NovaScreen (NVS) CYP450-related Enzyme Activity (ADME) Assay for human CYP2B6 (AID 2283101; active = hit-call score of the fitted dose curve at least 0.9, where 1 is the maximum). A digest of the protocol: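 Fluorescence-based enzyme activity of recombinant human CYP2B6, measured 1 h post-dose against acetonitrile vehicle baseline. Screened at a single concentration of 10 uM in duplicate before concentration-response follow-up.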
Chain of human CYP2B6, CYP2B6 (gene 1555) (P20813 whole entry, looked up): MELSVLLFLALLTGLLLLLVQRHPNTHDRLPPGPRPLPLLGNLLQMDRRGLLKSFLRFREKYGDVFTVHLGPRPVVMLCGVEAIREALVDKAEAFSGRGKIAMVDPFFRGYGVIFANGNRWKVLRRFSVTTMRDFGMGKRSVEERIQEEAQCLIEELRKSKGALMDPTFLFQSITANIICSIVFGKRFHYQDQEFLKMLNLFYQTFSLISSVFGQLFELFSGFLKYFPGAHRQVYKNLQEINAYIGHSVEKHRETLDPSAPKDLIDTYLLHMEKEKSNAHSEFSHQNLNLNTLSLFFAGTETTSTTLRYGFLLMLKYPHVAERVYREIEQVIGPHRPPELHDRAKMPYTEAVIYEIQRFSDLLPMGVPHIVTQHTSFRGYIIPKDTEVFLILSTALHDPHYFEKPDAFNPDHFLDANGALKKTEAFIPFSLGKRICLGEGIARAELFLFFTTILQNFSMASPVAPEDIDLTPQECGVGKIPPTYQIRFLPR

The values that follow come from PubChem BioAssay (EPA / NIEHS).

Results filed as inconclusive are left out. Active and inactive are the calls of the source. Rule for the calls, unless noted: active = hit-call score of the fitted dose curve at least 0.9, where 1 is the maximum; inactive = score below 0.9.

Chain of Tumor necrosis factor (Homo sapiens) (P01375 whole entry, looked up): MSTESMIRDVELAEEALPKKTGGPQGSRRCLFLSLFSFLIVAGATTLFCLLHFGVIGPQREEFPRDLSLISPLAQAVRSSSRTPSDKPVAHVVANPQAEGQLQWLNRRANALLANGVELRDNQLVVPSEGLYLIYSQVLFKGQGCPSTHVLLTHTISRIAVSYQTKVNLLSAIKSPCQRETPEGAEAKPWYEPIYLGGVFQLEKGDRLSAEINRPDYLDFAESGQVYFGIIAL
Chain of E-selectin (Homo sapiens) (P16581 whole entry, looked up): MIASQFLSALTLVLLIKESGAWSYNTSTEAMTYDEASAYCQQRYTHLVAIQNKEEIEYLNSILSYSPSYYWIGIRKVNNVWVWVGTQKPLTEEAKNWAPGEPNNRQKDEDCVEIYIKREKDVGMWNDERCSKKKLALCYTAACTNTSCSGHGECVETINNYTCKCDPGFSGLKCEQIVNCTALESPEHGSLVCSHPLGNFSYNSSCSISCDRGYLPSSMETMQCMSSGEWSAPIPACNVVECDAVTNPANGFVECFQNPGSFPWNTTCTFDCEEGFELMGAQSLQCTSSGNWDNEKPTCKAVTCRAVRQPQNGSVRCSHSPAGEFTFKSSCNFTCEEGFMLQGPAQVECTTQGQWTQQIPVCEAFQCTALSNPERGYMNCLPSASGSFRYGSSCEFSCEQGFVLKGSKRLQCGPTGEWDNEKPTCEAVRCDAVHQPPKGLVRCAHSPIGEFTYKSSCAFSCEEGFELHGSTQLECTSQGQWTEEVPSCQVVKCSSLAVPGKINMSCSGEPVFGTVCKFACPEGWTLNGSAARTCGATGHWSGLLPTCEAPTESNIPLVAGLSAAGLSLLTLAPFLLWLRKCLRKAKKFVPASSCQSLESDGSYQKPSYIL

For the molecule `Oc1ccc2c(c1)-c1ccccc1C2`, the AC50 is 13.2 µM (active) in [1]; 0.334 µM (active) in assay [4]; 24.8 µM (active) with CD40, CD40 (gene 958); 20 µM (active) in assay [12]; 6.18 µM (active) in assay [13]; 691 nM (active) in assay [14]. Moreover, the outcome in [2] was “inactive”; in assay [3], “inactive”; in assay [5], “inactive”; with CD38, CD38 (gene 952) it was “inactive”; with CD69, CD69 (gene 969), “inactive”; in [6] it was “inactive”. Also, the result in assay [7], in assay [8], in assay [9], in assay [10] and in [11] was inactive.
Turning to `O=C1CCCCCN1`, the outcome in assay [1] was “inactive”; in assay [2], “inactive”; in assay [3], “inactive”; in [4], “inactive”; in [5] it was “inactive”; in the assay with CD38, CD38 (gene 952), “inactive”. In addition, the outcome was “inactive” with CD40, CD40 (gene 958); “inactive” with CD69, CD69 (gene 969); “inactive” in [6]; “inactive” in assay [7]; “inactive” in assay [8]; “inactive” in [9]. Further, the outcome in [10] and in [12] was inactive.
As for `Cc1[nH]cnc1C[C@H]1CCc2c(C)c3ccccc3n2C1=O`, the outcome in assay [1] and in assay [3] was inactive. Also, the AC50 was 29.2 µM (active) in [2]; 25.7 µM (active) in [4]; 32.9 µM (active) in assay [5]; 31.2 µM (active) with CD38, CD38 (gene 952); 29.8 µM (active) with CD40, CD40 (gene 958); 27.4 µM (active) in the assay with CD69, CD69 (gene 969). Besides, the AC50 in assay [6] is 27.8 µM (active); in [7], 30.8 µM (active); in assay [8], 31.9 µM (active); in assay [9], 30.7 µM (active); in assay [10], 24.7 µM (active); in assay [11], 31 µM (active). Also, the AC50 in [12] was 26.8 µM (active); in assay [13], 3.83 µM (active); in assay [15], 4.01 µM (active); in [14] it was 1780 nM (active).
